Screening results deposited in PubChem by National Center for Advancing Translational Sciences (NCATS).
A selection: hits, their analogues and other compounds. The true share with any hit is near 6.4%.
Luc counter = Kinase-Glo luciferase inhibition (counter-screen). Q27757. Kinase-Glo luciferase, ATP luminescence, 8 min. Potency, µM (top dose mostly 38.3 µM), most hits filed as inhibitors. 0.28% of 200,000 active. AID 1379; note: nearly all actives have a fitted effect of over 60% in size
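Substrate mix (final 50 mM imidazole pH 7.2, 50 mM KCl, 7 mM MgCl2, 10 uM ATP, 0.01% Tween 20, 0.05% BSA) plus pin-tool compound, then Kinase-Glo detection mix; 8 min ambient, luminescence read.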
Gal4-VP16 FLuc = inhibits Gal4-VP16 luciferase reporter, ROR gamma counter-screen. 3.5% of 310,000 active. Potency, µM (titrated, usually from 53.6 µM), actives largely listed as inhibitors. Drosophila S2 Gal4-VP16 UAS-luciferase, luminescence, 20 h;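 note: Gal4-VP16 expression switched on by copper sulfate through the metallothionein promoter; nearly all actives have a fitted effect of over 50% in size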
RORg inh = blocks mouse ROR gamma transcriptional activity; 5.4% of 310,000 active; Potency, µM (highest dose often 53.6 µM), usual class: inhibitors; P51450; Drosophila S2 Gal4-RORgamma UAS-luciferase reporter, 20 h; note: nearly all actives have a fitted effect of over 60% in size
Target sequence (P51450 whole entry, looked up, the tested form may be a part): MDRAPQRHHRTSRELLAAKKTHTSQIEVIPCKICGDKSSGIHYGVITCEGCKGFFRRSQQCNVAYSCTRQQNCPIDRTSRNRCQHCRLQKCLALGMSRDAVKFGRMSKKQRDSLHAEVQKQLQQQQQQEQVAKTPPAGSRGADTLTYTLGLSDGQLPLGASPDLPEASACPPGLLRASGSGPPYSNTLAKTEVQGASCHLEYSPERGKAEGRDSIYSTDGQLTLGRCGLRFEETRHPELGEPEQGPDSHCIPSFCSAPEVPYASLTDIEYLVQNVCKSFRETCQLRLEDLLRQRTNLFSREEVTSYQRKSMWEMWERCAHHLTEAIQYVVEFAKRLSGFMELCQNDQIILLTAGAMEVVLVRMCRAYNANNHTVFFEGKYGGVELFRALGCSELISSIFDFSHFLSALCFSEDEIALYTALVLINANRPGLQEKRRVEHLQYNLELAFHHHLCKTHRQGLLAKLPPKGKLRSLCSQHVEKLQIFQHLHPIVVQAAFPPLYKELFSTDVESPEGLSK
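Using a luciferase readout, inhibitors were identified by reduced reporter activity in Drosophila cells coexpressing a copper-inducible Gal4–ROR gamma fusion and UAS-driven Photinus luciferase, incubated 20 hr after 700 uM copper sulfate.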
A number is an active result; n = inactive; u = inconclusive; x = no result shown; [ ] = another dose, or the depositor's remark. Calls come from the whole dose curve; as a rule, active = well fitted curve in the direction sought with a large enough effect; inconclusive = small, poorly fitted or top-dose-only effect, or another doubt; inactive = no such curve, though single readings can be large; an effect the other way counts as inactive or inconclusive.

SMILES	Luc counter	Gal4-VP16 FLuc	RORg inh
CCc1[nH]nc(C(=O)N2CCCC(Nc3cccc(F)c3)C2)c1C (centres undefined)	x	n	n
Cc1ccc(NS(=O)(=O)c2ccc(-c3csc(C)n3)s2)c(C)c1	x	n	n
COc1cccc(CNC(=O)C2CCN(S(=O)(=O)c3ccc4c(c3)OCCO4)CC2)c1	x	n	n
Cc1cccnc1NC(=O)CCNC(=O)c1ccc(Cl)cc1	x	n	n
CC(C)N1CCN(Cc2coc3ccccc3c2=O)CC1CCO (centres undefined)	n	n	n
CSc1ncc(C(=O)Nc2ccc(C(C)=O)cc2)c(C)n1	x	n	n
O=C(NC(=S)N(Cc1ccccc1)Cc1ccccc1)c1ccccc1F	n	0.708µM	0.251µM
Cc1ccsc1C(=O)N/N=C/C=C/c1ccccc1[N+](=O)[O-]	n	5.6µM	5.6µM
CC1C(=O)OC2CC34C5CC(C(C)(C)C)C36C(OC(=O)C6O)OC4(C(=O)O5)C21O (centres undefined)	n	n	n
O=C(Cc1ccccc1)N[C@H](c1ccccc1)P(=O)(O)CO	n	n	2.82µM
Cc1cc(C)n(-c2nc(SCC(=O)O)c3c4c(sc3n2)CCCC4)n1	x	n	u
C=CCNC(=O)COC(=O)c1c2c(nc3ccccc13)CCC2	x	n	n
CCCN(CCC)S(=O)(=O)c1ccc(C(=O)Nc2cc3oc4ccccc4c3cc2OC)cc1	n	u	n
CN(C1=C(NC(=O)c2ccc(Cl)cc2)C(=O)c2ccccc2C1=O)c1ccccc1	x	11µM	11µM
C=CCOC(=O)N[C@H](C[N+](=O)[O-])c1ccccc1	n	n	n
CN1C(c2ccccc2)CC(=NO)CC1c1ccccc1 (centres undefined)	x	n	n
CCOc1cc(NS(=O)(=O)CC)c(OCC)cc1NC(=O)c1ccco1	n	n	u
O=C(CC(=O)c1ccccc1)c1ccccc1	n	7.9µM	4µM
CCc1ccc(C(N)=S)cc1	n	n	11.2µM
OCc1nc2ccccc2n1Cc1ccc(Cl)cc1	x	n	n
COc1ccc(CNC(=O)c2c(C)oc3c2C(=O)c2ccccc2C3=O)cc1	n	n	n
CCCCNC(=O)C1CCN(S(=O)(=O)N2CCOCC2)CC1	x	n	n
CCc1cc(-c2n[nH]c(C)c2-c2nc3ccccc3n2C)c(O)cc1O	n	n	n
CN1CCN(CC(=O)Nc2sc3c(c2C(=O)Nc2ccccc2)CCCC3)CC1	x	n	n
CC(=O)c1ccccc1NCC(=O)Nc1ccc(C)cc1	n	n	n
SMILES	Luc counter	Gal4-VP16 FLuc	RORg inh
O=C(CCn1cnc2ccccc21)N/N=C/c1ccccc1O	n	0.63µM	0.45µM
COC(=O)c1c(N)sc(C(=O)NCCc2ccccc2)c1C	x	4.47µM	2.51µM
c1ccc(OCCCCn2cnc3ccccc32)cc1	n	u	13µM
CCSc1nc2sc3c(c2c(=O)[nH]1)CC(C)(CC)OC3 (centres undefined)	n	n	n
Cn1c(/C=N/O)nc2ccccc21	x	n	n
Cc1ccc(-c2sc(-c3ccccc3)nc2CC(=O)Nc2ccccc2F)cc1	n	5µM	u
C=CCn1c(-c2cccn(Cc3cccc(Cl)c3)c2=O)n[nH]c1=S	n	u	12.6µM
O=C(NC(=S)NCc1ccccc1)c1ccccc1Br	x	10µM	8.91µM
Cc1cccc(NC(=S)N(Cc2ccco2)C(C)c2cccs2)c1 (centres undefined)	n	u	14µM
COc1ccc(N2CCN(Cc3nc4ccsc4c(=O)[nH]3)CC2)cc1	n	n	n
COc1ccc(C(=O)c2ccccc2O)c(O)c1	n	n	n
Cc1ccc(CN(C(=O)c2ccc(Cl)c([N+](=O)[O-])c2)C2CCS(=O)(=O)C2)o1 (centres undefined)	x	n	n
CCCCCCOC(=O)C(C#N)c1nc2ccccc2nc1N1CCOCC1 (centres undefined)	n	n	n
COc1cc(C(=O)NCCC(=O)NC(C)C)cc(OC)c1OC	n	n	n
CC(=O)Nc1ccc(N)cc1	x	n	n
CC(C)Oc1cccc(C(=O)C2CCCN(C(=O)CCn3cnnn3)C2)c1 (centres undefined)	n	n	n
CS(=O)(=O)Nc1ccc(Cc2ccc(NS(C)(=O)=O)cc2)cc1	n	u	n
CCCN1C(=S)c2ccccc2C1c1ccccc1 (centres undefined)	x	n	10µM
CCn1c(N2CCN(C(=O)C34CC5CC(CC(C5)C3)C4)CC2)nc2ccccc21	n	n[0.365 µM]	n
O=C(/C=C/c1ccco1)NC(=S)Nc1nc(-c2ccc(Cl)cc2)cs1	x	u	14µM
CCOC(=O)c1sc(NC(=O)c2ccc(Br)o2)cc1C	u	n	u
CCOc1ccc(-c2nnc(NC(=O)C3CCCC3)o2)cc1	x	u	8.9µM
Nc1c(Cl)ncnc1N/N=C/c1ccc2ccccc2n1	n	1µM	0.4µM
COc1ccc(/C=N/NC(=O)CCn2cnc(-c3ccccc3)c2-c2ccccc2)cc1OC	n	13µM	u
S=c1[nH]nc(C2CCCCC2)n1/N=C/c1ccco1	n	u	u
SMILES	Luc counter	Gal4-VP16 FLuc	RORg inh
CCCNC(=O)CSCc1nc(-c2ccc(SC)cc2)oc1C	n	n	n
CCN1C(=O)N[C@@H](CCc2ccccc2)[C@H](C(=O)OC)[C@H]1C	n[7.66 µM]	x	x
CCOc1ccccc1Nc1nc(N)nc(CN(C)C2CCCCC2)n1	n	n	11µM
N#Cc1cc2cc3c(cc2nc1SCC(=O)N1CCCC1)OCCO3	x	n	n
CCOc1ccc(S(=O)(=O)Nc2cnc3ccccc3c2)cc1	x	6.31µM	u
COc1ccc(CCNC(=S)NC(=O)c2ccccc2)cc1C	x	u	10µM
Cc1cc(C)c(NC(=O)CSc2nnc(Cc3cccn3C)n2-c2ccc(F)cc2)c(C)c1	n	n	n
NC(=O)c1ccc(N=Cc2ccc([N+](=O)[O-])s2)cc1	n	5.6µM	u
CC1=C(C)CS(=O)N(c2ccc(S(N)(=O)=O)cc2)C1 (centres undefined)	n	4.5µM	3.5µM
C=CCNC(=O)c1ccc(NC(=O)C2=CSCCO2)cc1	x	n	n
O=C(NNc1c2ccccc2nc2ccccc12)c1ccccc1Cl	x	n	n
c1ccc(CCOn2ccnc2)cc1	x	n	n
CCOc1cc(NC(=S)NCCCN2CCOCC2)c(OCC)cc1NC(=O)c1cccs1	n	n	n
CCOC(=O)c1ccc(-c2ccc(/C=C(\C#N)C(=O)NCc3cccs3)o2)cc1	n	3.2µM	u
Fc1ccccc1/C=C1\CCCC2=C1NC(=S)NC2c1ccccc1F (centres undefined)	n	11.2µM	2.51µM
COc1cccc(OC)c1C(=O)NC(=S)NNC(=O)[C@H]1C[C@@H]1c1ccccc1	x	n	4µM
CN1/C(=C\C(=O)COC(=O)Cn2nnc(-c3ccccc3)n2)C(C)(C)c2ccccc21	n	28µM	n
COc1ccc(NC(=O)C2CC(=O)N(CCc3ccc(F)cc3)C2)c(OC)c1 (centres undefined)	x	n	n
COc1ccc(C(CNc2ccc(C(F)(F)F)cn2)N(C)C)cc1OC (centres undefined)	x	n	n
COc1cccc(C2C(C(C)=O)=C(O)C(=O)N2CCc2c[nH]c3ccccc23)c1 (centres undefined)	n	n	112µM
O=C(Nc1ccnn1C1CCN(C(=O)Cc2ccccc2F)CC1)C1CC1	x	n	n
CC1(C)CC(=O)C(N=Nc2ccc(F)cc2)=C(O)C1	x	n	n
NNC(=S)NCc1cccnc1	n	u	8.91µM
CCS(=O)(=O)N1CCC(c2nc3ccccc3[nH]2)CC1	x	n	n
Cc1ccnc(NC(=O)c2ccc([N+](=O)[O-])s2)c1	x	u	n
